In experiment [1] the test system is TRPC4 beta (transient receptor potential cation channel C4), mouse. Briefly: TRPC4 cation channel opening, retest – cell-based, Fluo4 calcium, HEK293 TRPC4beta/mu-opioid, duplicates, 10 µM, confirmation (AID 2426;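 active = fluorescence ratio normalized to control raised more than 50% in primary screen plus both repeat runs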). The settings on record: Fluo4 calcium fluorescence, at 10 µM; active compounds read high.
Experiment [2] relates to transient receptor potential cation channel C4 beta (TRPC4), mouse. Briefly: TRPC4 cation channel opening, second retest – cell-based, second round, Fluo4, HEK293 TRPC4beta/mu-opioid, 1 µM, confirmation (AID 2461;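 active = primary screen active and over 50% activation in each of two duplicate runs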). The settings on record: Fluo4 calcium fluorescence, at 1 µM; active compounds read high.
Experiment [3] relates to TRPC4 (transient receptor potential cation channel C4 beta), mouse. Briefly: potentiation of DAMGO EC20 TRPC4 response – cell-based, second round, Fluo-4, HEK293 TRPC4beta/mu-opioid, 1 µM, confirmation (AID 2554;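 active = primary screen hit whose fluorescence ratio, in both repeats, exceeds the weak agonist control mean by 3 SD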). The following applies: DAMGO EC20, Fluo-4 calcium flux, at 1 µM; active compounds read high. For orientation: Calcium flux is commonly read through the fluorescence of an indicator in the cells.

The subject of experiment [4] is TRPC4 beta (transient receptor potential cation channel C4), mouse. The experiment can be described thus: potentiation of DAMGO EC20 TRPC4 response – cell-based, Fluo-4, HEK293 TRPC4beta/mu-opioid, confirmation (AID 2555;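 active = primary screen hit whose calcium fluorescence ratio, in both repeats, exceeds the weak agonist control mean by 3 SD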). The following applies: DAMGO EC20, Fluo-4 calcium flux, at 10 µM; active compounds read high.
Experiment [5] concerns the target Short transient receptor potential channel 4 (Mus musculus) (UniProt Q9QUQ5). Briefly: blockers of DAMGO-evoked TRPC4 calcium flux – cell-based, Fluo4, HEK293 TRPC4beta/mu-opioid, confirmation (AID 2636;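 active = calcium signal cut by more than 3 SD below the full-agonist control yet still positive, in both repeats and the earlier primary screen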). The following applies: at 10 µM; active compounds read high.
Experiment [6] shares this target. The experiment can be described thus: blockers of DAMGO-evoked TRPC4 calcium flux – cell-based, second round, Fluo4, HEK293 TRPC4beta/mu-opioid, 1 µM, confirmation (AID 2637;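 active = calcium signal ratio cut to more than 3 SD under the fully stimulated control mean yet still positive, in both repeats and the primary screen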). The following applies: at 1 µM; active compounds read high.
Experiment [7] shares this target. The experiment can be described thus: calcium entry via TRPC4 opening agents – cell-based, HEK293 TRPC4/mu-opioid, Fluo-4 calcium, dose response (AID 434937;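 active = primary screen activator hit with a dose response curve and TRPC4 channel activation at any tested dose; inactive = no activation, no dose response, or not a primary hit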).
For experiment [8] the target is unchanged. Briefly: potentiation of DAMGO-evoked TRPC4 calcium signal – cell-based, HEK293 TRPC4/mu-opioid, Fluo-4 calcium, EC20 DAMGO, dose response (AID 434941).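 Also: calcium entry triggered by an EC20 dose of DAMGO at the co-expressed mu-opioid receptor.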
Experiment [9] has the same target. Briefly: block of DAMGO-driven TRPC4 calcium entry – cell-based, HEK293 TRPC4/mu-opioid, Fluo-4 calcium, dose response (AID 434942;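 active = primary screen inhibitor hit that blocks the TRPC4 channel at some tested dose, yielding a dose curve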).
Experiment [10] has as its target Short transient receptor potential channel 6 (Mus musculus) (UniProt Q61143). The experiment can be described thus: TRPC6 blockade by TRPC4 inhibitor hits – cell-based, HEK293, membrane potential dye, duplicate, selectivity assay for TRPC4 inhibitor project, confirmation (AID 434948;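 active = active in primary screen and both duplicates, each dropping signal beyond three positive-control SD with fluorescence still positive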). The settings on record: HEK293 TRPC6, membrane potential dye fluorescence, at 10 µM, stimulated with maximal-effect acetylcholine; active compounds read high.

Experiment [11] shares this target. The experiment can be described thus: TRPC6 opening by TRPC4 activator hits – cell-based, HEK293, membrane potential dye, duplicate, selectivity assay for TRPC4 activator project, confirmation (AID 434950;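 active = membrane potential signal rise above negative control mean plus 3 SD in both duplicates, also active in the earlier TRPC4 screen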). The settings on record: HEK293 TRPC6, membrane potential fluorescence, at 10 µM; activation: active compounds read high; outcome: activation.
The target is the same in experiment [12]. Briefly: positive modulators of mouse TRPC6 channel – HEK293 cells, membrane potential dye, duplicate, selectivity assay for TRPC4 potentiator project, confirmation (AID 434952;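 active = compound raising the membrane signal above positive-control mean plus 3 SD in both repeats, and a primary screen hit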). The settings on record: HEK293 TRPC6, membrane potential dye fluorescence, at 10 µM, maximal acetylcholine added after compound; active compounds read high.
For experiment [13], the target named is Short transient receptor potential channel 4 (Mus musculus) (UniProt Q9QUQ5). Briefly: calcium flux activators in TRPC4/5HT1a cells, counter-screen for TRPC4 activator project, cell-based, second counter screen, HEK293 TRPC4/5HT1a, Fluo-4 (AID 434977;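 active = calcium signal rise above buffer-control mean plus 5 SD in both duplicates, and also a hit in the primary screen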). The settings on record: Fluo-4 calcium flux, at 10 µM; active compounds read high.
Sequence of Short transient receptor potential channel 4 (Mus musculus) (Q9QUQ5 whole entry, looked up): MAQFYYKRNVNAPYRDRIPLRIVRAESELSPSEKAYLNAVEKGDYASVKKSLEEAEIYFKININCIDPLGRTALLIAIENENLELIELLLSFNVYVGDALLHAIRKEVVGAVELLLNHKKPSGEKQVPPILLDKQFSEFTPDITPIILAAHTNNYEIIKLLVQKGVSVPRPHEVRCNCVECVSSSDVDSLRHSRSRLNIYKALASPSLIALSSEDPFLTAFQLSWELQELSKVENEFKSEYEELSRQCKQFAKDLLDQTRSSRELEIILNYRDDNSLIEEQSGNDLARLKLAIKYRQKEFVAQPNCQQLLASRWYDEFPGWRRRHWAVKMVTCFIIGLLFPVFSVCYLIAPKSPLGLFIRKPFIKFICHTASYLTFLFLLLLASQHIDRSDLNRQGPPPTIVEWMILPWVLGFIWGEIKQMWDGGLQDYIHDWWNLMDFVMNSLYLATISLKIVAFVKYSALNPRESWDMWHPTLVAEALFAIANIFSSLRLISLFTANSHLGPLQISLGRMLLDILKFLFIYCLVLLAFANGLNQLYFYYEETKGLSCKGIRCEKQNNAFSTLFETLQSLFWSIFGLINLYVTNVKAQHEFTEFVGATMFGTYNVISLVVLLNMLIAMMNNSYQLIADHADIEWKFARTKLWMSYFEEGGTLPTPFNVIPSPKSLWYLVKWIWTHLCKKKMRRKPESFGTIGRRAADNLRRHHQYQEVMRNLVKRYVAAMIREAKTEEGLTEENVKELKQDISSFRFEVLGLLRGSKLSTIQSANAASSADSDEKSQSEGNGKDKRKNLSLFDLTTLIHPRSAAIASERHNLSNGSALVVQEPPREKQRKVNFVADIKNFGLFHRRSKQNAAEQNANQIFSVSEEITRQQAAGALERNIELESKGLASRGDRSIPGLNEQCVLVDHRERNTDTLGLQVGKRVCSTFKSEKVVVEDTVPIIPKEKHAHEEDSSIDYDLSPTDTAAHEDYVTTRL
A short description of experiment [14]: serotonin-gated TRPC4 signal block – cell-based, second counter screen, HEK293 TRPC4/5HT1a, Fluo-4, counter-screen for TRPC4 inhibitor project, confirmation (AID 434978;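 active = primary screen active whose calcium signal fell more than 3 SD beyond the full-serotonin control mean in both duplicate plates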;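 also: serotonin given first at submaximal then at maximal dose after compound preincubation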). The following applies: Fluo-4 calcium flux, at 10 µM, serotonin added to trigger calcium flux; active compounds read high. For orientation: Counterscreens check selectivity or assay interference.
Experiment [15] deals with TRPC4 (mouse), co-expressed with 5HT1a in HEK293. The experiment can be described thus: enhancement of serotonin-evoked TRPC4 response – cell-based, second counter screen, HEK293 TRPC4/5HT1a, Fluo-4, counter-screen for TRPC4 potentiator project, confirmation (AID 434979;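 active = signal rise over 3 SD above mean of control wells given weak agonist, in both repeats and first screen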). The following applies: Fluo-4 calcium flux, at 10 µM, serotonin added at its EC20 dose; active compounds read high.

Experiment [16] in a line: nonspecific calcium rise without TRPC4 – cell-based, HEK293 mu-opioid receptor line, counter-screen for TRPC4 activator project, confirmation (AID 449723;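 active = hit in primary screen, with calcium signal over 5 SD above buffer well mean in both duplicates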;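 also: counter screen cells carry the mu-opioid receptor alone and lack TRPC4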). The following applies: HEK293 mu-opioid cells, Fluo-4 calcium fluorescence, at 10 µM; active compounds read high.
The nature of experiment [17]: nonspecific potentiation of DAMGO calcium response – cell-based, HEK293 mu-opioid receptor line, counter-screen for TRPC4 allosteric potentiator project, confirmation (AID 449724;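 active = calcium signal rise more than 3 SD above the low-dose agonist control mean, in both duplicate plates and the primary screen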;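 also: HEK293 cells carrying mu-opioid receptor only with no TRPC4 channel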). The settings on record: HEK293 mu-opioid receptor cells, Fluo-4 calcium flux, at 10 µM, compound added before EC20 DAMGO stimulus; active compounds read high.
Experiment [18] is described as follows: parental CHO-K1 cell activation, no KCNQ2 – FluxOR thallium flux, duplicate, counter-screen for KCNQ2 potentiator project, confirmation (AID 2282;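 active = signal rise of at least 3 SD above the untreated control mean, in both duplicate wells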;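 also: counter screen of KCNQ2 potentiator hits so any rise reflects channel-independent effects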). The settings on record: parental CHO-K1 cells, FluxOR thallium flux fluorescence; at 10 µM; active compounds read high; zero = vehicle mean+3SD, 100% = vehicle-minus-blank window.

Values without a mark were called inactive. For some assays here: Results with a measured potency or affinity are listed apart. The list shows a part of the results. Active and inactive are the calls of the source.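 The calls were made as follows, unless noted: active = earlier screen potentiator hit that boosts the TRPC4 ion channel at some dose, with a dose response; inactive = no potentiation, no dose response, or not a prior hit.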

Here are results for 14 molecules from PubChem BioAssay.

Sequence of Short transient receptor potential channel 6 (Mus musculus) (Q61143 whole entry, looked up): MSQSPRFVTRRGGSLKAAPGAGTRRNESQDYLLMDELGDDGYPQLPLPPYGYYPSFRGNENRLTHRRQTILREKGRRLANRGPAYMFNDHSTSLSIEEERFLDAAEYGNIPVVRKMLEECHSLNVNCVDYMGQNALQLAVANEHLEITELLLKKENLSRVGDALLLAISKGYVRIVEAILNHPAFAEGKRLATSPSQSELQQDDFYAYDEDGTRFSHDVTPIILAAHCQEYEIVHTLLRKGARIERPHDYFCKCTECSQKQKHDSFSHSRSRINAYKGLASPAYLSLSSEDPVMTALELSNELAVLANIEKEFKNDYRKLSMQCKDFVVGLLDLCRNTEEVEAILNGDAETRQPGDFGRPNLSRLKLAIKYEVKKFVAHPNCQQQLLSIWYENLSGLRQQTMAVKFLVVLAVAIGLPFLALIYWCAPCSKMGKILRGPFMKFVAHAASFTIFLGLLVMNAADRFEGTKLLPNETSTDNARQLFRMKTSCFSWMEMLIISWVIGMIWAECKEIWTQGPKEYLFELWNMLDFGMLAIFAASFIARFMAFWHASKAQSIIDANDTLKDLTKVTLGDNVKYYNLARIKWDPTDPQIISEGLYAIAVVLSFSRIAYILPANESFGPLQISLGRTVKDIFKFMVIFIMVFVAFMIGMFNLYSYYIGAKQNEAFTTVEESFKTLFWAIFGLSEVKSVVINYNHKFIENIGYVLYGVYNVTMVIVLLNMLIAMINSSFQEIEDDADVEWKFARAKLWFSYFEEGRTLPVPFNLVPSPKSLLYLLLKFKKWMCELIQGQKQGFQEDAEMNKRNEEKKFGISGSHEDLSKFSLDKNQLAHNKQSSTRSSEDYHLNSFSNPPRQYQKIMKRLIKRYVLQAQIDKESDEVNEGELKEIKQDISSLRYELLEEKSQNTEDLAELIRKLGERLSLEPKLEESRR

Usually inhibition stands for the percentage by which the read-out fell short of the control. On to `c1ccc(Cn2nnc3cnccc32)cc1`, for which the result in experiment [1], in experiment [2], in experiment [3], in experiment [4], in experiment [6] and in [7] was inactive. Also, the result in experiment [8], in experiment [9], in experiment [10], in experiment [11], in experiment [12] and in experiment [13] was inactive. In addition, the result in experiment [14], in [15], in experiment [16] and in [17] was inactive. The inhibition in experiment [5] is 65% (active).
On to `CC1CCN(CC(O)COCCC23CC4CC(CC(C4)C2)C3)CC1` (stereo unspecified), for which the result in experiment [1], in experiment [2], in experiment [3], in [4], in experiment [5] and in experiment [6] was inactive. Moreover, the result in [7], in [8], in experiment [9], in experiment [10], in experiment [11] and in experiment [12] was inactive. For the same molecule, the outcome in [13], in experiment [14], in [15], in experiment [16] and in experiment [17] was inactive.
With `O=C(c1ccccc1)c1coc2ccc(O)c(CN3CCOCC3)c12`, the result in [1], in [2], in experiment [3], in experiment [4], in [5] and in [6] was inactive. The outcome in [7], in experiment [8], in [9], in experiment [10], in experiment [11] and in experiment [12] was inactive. The result in experiment [13], in experiment [14], in experiment [15], in experiment [16] and in experiment [17] was inactive.
Turning to `Cc1ccc(CS(=O)(=O)c2ncc(Cl)c(C(=O)Nc3nnc(C)s3)n2)cc1`, in experiment [18], the activity increase over 3SD of controls was 30.6% (active).
Consider `CN(C)C(CNc1ccc(C(N)=O)cc1[N+](=O)[O-])c1ccccc1` (stereo unspecified), for which the outcome in experiment [1], in experiment [2], in experiment [3], in [4], in experiment [5] and in experiment [6] was inactive. Moreover, the outcome in experiment [7], in experiment [8], in [9], in experiment [10], in experiment [11] and in [12] was inactive. The outcome in experiment [13], in experiment [14], in [15], in [16] and in [17] was inactive.
Turning to `CC(Nc1nc(N2CCCC2)nc2ccccc12)c1ccccc1` (stereo unspecified), the result in [1], in experiment [2], in experiment [3], in experiment [4], in experiment [5] and in [6] was inactive. The outcome in experiment [7], in experiment [8], in experiment [9], in experiment [10], in experiment [11] and in experiment [12] was inactive. Also, the outcome in [13], in experiment [14], in experiment [15], in [16] and in [17] was inactive.
In the case of `NS(=O)(=O)c1ccc(CCNCc2cc(Br)ccc2OCc2ccccc2)cc1`, the result in experiment [1], in [2], in experiment [3], in experiment [4], in [5] and in experiment [6] was inactive. For the same molecule, the outcome in experiment [7], in experiment [8], in [9], in [10], in [11] and in experiment [12] was inactive. Besides, the outcome in experiment [13], in experiment [14], in [15], in experiment [16] and in experiment [17] was inactive.
Take `CC1CN(c2nc3c(c(=O)n(Cc4ccc(Cl)c(Cl)c4)c(=O)n3C)n2C)CC(C)O1` (stereo unspecified): the result in experiment [1], in [2], in experiment [3], in [5], in [6] and in experiment [7] was inactive. Besides, the result in experiment [8], in experiment [9], in experiment [10], in experiment [11], in experiment [12] and in experiment [13] was inactive. In addition, the result in experiment [14], in [16] and in experiment [17] was inactive. Besides, the potentiation in experiment [4] is 13% (active); in [15] it was 26.4% (active).
Take `CC(=O)Cn1ncc(N2CCOCC2)cc1=O`: the outcome in experiment [1], in experiment [2], in [3], in [4], in experiment [5] and in experiment [6] was inactive. Also, the outcome in experiment [7], in experiment [8], in experiment [9], in [10], in experiment [11] and in experiment [12] was inactive. For the same molecule, the outcome in experiment [13], in [14], in experiment [15], in experiment [16] and in experiment [17] was inactive.
With `COc1ccc(NC(=O)CCCC2CCCCC2)c(OC)c1`, the activity increase over 3SD of controls in experiment [18] is -19.3%.
As for `CC(=O)Nc1ccc(S(=O)(=O)N2CCN(CCCOc3cc(C)ccc3C)CC2)cc1`, the outcome in experiment [1], in experiment [2], in experiment [3], in experiment [5], in experiment [6] and in experiment [7] was inactive. Further, the result in experiment [8], in experiment [9], in experiment [10], in [11], in experiment [12] and in experiment [13] was inactive. For the same molecule, the result in experiment [14], in experiment [15], in [16] and in [17] was inactive. Further, in [4], the potentiation is 24% (active).
As for `Cc1nnc(Sc2cc(NCCCO)c([N+](=O)[O-])c3nonc23)s1`, the result in experiment [1], in experiment [2], in experiment [3], in [4], in experiment [6] and in experiment [7] was inactive. The outcome in experiment [8], in experiment [9], in experiment [10], in experiment [11], in [12] and in experiment [13] was inactive. In addition, the outcome in experiment [14], in experiment [15], in [16] and in [17] was inactive. Moreover, the inhibition in [5] was 84% (active).
In the case of `Oc1cccc(C(=S)N2CCN(Cc3ccccc3)CC2)c1`, the outcome in experiment [1], in experiment [2], in experiment [3], in experiment [4], in experiment [5] and in [6] was inactive. For the same molecule, the outcome in [7], in experiment [8], in experiment [9], in [10], in [11] and in experiment [12] was inactive. Moreover, the result in experiment [13], in [14], in experiment [15], in experiment [16] and in experiment [17] was inactive.
With `COc1ccccc1CNCc1cc(Br)ccc1OC`, the result in [1], in experiment [2], in experiment [3], in [4], in [5] and in [6] was inactive. Moreover, the result in experiment [7], in [8], in experiment [9], in experiment [10], in experiment [11] and in experiment [12] was inactive. Moreover, the outcome in experiment [13], in experiment [14], in experiment [15], in experiment [16] and in [17] was inactive.
